Screens as filed in PubChem BioAssay.
ERa SRC1 inh: ERα–SRC-1 coactivator interaction inhibitors, primary screen, biochemical, TR-FRET, ERα LBD, estradiol-bound | Estrogen receptor (Homo sapiens), P03372 | TR-FRET ER-alpha LBD / SRC-1 peptide | inhibition, % at 25.6 µM | 1.7% of 86,000 active; in the data active means inhibition above about 50%;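 further: 0% = receptor plus peptide control and 100% = peptide only without receptor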
MRP1 act: H69AR viability gain despite doxorubicin, primary screen, MRP-1 activator project, H69AR cells, CellTiter-Glo. viability rescue. AID 799, 2007. viability increase, % at 10 µM. 0.61% of 140,000 active;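 active means viability gain under doxorubicin at or above a set limit, the compound median plus 3 SD, cut at about 4.7% in these data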;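 further: MRP-1 overexpressing cells given doxorubicin 25 µM after compound pretreatment; 18-22 h compound pretreatment then 72 h with doxorubicin before readout; 0% = doxorubicin-only wells and 100% = vehicle-treated cells without doxorubicin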
ERb coact inh: inhibitors of ERβ-SRC1 coactivator interaction, primary screen, biochemical, TR-FRET, ERβ LBD, SRC-1 peptide; TR-FRET ER-beta LBD / SRC1-Cy5 peptide binding; receptor agonist-loaded with 1 µM estradiol; Estrogen receptor beta (Homo sapiens), Q92731; inhibition, % at 25.6 µM; 1.3% of 86,000 active;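 active means compounds whose percent inhibition of the receptor-coactivator binding signal exceeds about 50% in the single-dose screen, limit read from the data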;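 further: 0% = receptor plus peptide wells without compound and 100% = peptide-only wells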
MRP resist rev: reversal of MRP1-mediated doxorubicin resistance, primary screen, H69AR cells, doxorubicin co-treatment. H69AR cells + 2 uM doxorubicin, CellTiter-Glo, 72 h. differential viability (reversal), % at 10 µM. 0.04% of 85,000 active. AID 602, 2007;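 active means viability drop by adding the cancer drug above about 55%, with treated viability meeting a 40% cutoff, limit read from the data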;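 further: viability without doxorubicin minus viability with 2 µM doxorubicin for each compound; larger differential means the compound sensitizes cells more to doxorubicin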
Smad3 FoxH1 inh: Smad3/FoxH1 peptide binding inhibitors, primary screen, biochemical, TR-FRET; Mothers against decapentaplegic homolog 3 (Homo sapiens), P84022; TR-FRET Smad3/Dy647-FoxH1 peptide binding, europium anti-His; inhibition, % at 25 µM; 0.29% of 88,000 active; AID 630, 2007;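 active means compounds that reduce the energy-transfer binding signal between the protein and its labelled peptide by more than half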;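 further: 0% = Smad3 plus labelled peptide maximal FRET and 100% = peptide-only background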
Target sequence (P84022 whole entry, looked up): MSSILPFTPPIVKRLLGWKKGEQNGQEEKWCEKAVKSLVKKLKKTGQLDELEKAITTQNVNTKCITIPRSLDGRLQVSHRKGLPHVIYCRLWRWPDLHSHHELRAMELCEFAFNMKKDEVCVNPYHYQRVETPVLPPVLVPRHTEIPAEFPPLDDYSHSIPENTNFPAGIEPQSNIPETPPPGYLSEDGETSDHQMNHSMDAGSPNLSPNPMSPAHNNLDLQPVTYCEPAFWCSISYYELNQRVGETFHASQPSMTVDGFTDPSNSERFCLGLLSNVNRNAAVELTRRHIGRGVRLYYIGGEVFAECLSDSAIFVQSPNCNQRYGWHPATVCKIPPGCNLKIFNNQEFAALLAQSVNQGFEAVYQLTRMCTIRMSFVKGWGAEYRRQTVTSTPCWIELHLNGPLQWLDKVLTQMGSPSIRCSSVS
ERa SRC1 pot: enhancers of ERα–SRC-1 coactivator binding, primary screen, biochemical, TR-FRET, ERα LBD, low estradiol | 1.3% of 86,000 active | Estrogen receptor (Homo sapiens), P03372 | TR-FRET ERalpha-LBD/SRC-Cy5 coactivator binding, 2 h; 100 = basal binding, no effect | coactivator binding (% of control), % at 25.6 µM; in the data active means activity above about 200%;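 further: binding measured in presence of low estradiol as agonist stimulus; 0% = peptide alone without receptor and 100% = receptor with peptide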
The depositor's hits bear a star; i = inactive; · = no result shown; [ ] = dose if it differs, or a comment. An excerpt weighted towards active compounds, which were near 2.9% of everything screened.

SMILES	ERa SRC1 inh	MRP1 act	ERb coact inh	MRP resist rev	Smad3 FoxH1 inh	ERa SRC1 pot
CC1(C)Cc2ccccc2-c2nnc(SCC(=O)N3CCc4ccccc43)n21	42.9	-0.7	33.2	-2.8	-11.3	293.1*[fluorescence artefact?]
Cn1c(Cc2ccccc2)nnc1SCC(=O)c1cccs1	57.2*	-0.9	-6.7	-12.8	-24.1	90.6
C[C@@](N)(/C=C/c1ccccc1)C(=O)O	·	·	·	·	-11.5	·
CCC(=O)N1CCN=C1SCc1ccccc1	-4.0	5.1*	-6.8	-1.6	-21.4	117.6
O=C1CC[C@H](NC(=O)c2ccccc2)C(=O)N1	·	·	·	·	3.0	·
N#C/C(=N\Nc1ccccc1)C(=N)N1CCOCC1	·	6.8*	·	·	·	·
Cn1c(SCc2nc3ccccc3[nH]2)nnc1-c1cnccn1	5.7	-2.1	2.3	2.5	8.8	111.3
COc1ccc(-n2nc(C(=O)NCc3ccco3)c3ccccc3c2=O)cc1	5.8	-2.7	9.9	-9.5	12.5	124.4
COc1ccc(CNC(=O)CSc2nc(-c3ccccc3)cc(-c3cccs3)c2C#N)cc1	9.9	-3.0	3.6	8.6	-14.1	147.4
CN(Cc1cccc2ccccc12)Cc1cccc2ccccc12	·	·	·	·	9.6	·
O=C(NCCN1CCOCC1)NC1(C(F)(F)F)Oc2ccccc2O1	0.9	-5.1	2.3	-9.2	2.1	616.7*[fluorescence artefact?]
O=C(c1cc2ccccc2oc1=O)N(Cc1ccco1)Cc1cccs1	-9.2	-1.2	-5.9	7.8	-6.2	537.1*
O=C1c2ccccc2-c2nc3ccccc3n21	-19.0	8.3*	-5.8	7.3	5.1	118.2
Cc1sc2nc(SCC(=O)Nc3c(C)n(C)n(-c4ccccc4)c3=O)n(C)c(=O)c2c1C	70.0*[fluorescence artefact?]	-2.6	62.3*[fluorescence artefact?]	-3.0	5.8	24.3
COC(=O)c1cc(Br)ccc1OC(=O)c1cccnc1	-3.9	-1.4	0.3	21.8	-6.6	90.0
Cc1cc(S(=O)(=O)N(Cc2ccccc2)Cc2ccc(N(C)C)cc2)ccc1-n1cnnn1	14.0	-3.6	13.6	0.6	-0.9	210.7*
CC(=O)Nc1ccc(OC(=O)CC2SC(=O)NC2=O)cc1 (centres undefined)	40.7	0.1	56.3*	-2.8	-6.7	70.1
C/C(Cn1nnc2ccccc21)=N\NC(=O)c1cccc(Br)c1	·	1.4	·	·	·	·
FC(F)(F)c1nc(-c2ccncc2)ncc1-c1nnnn1-c1ccccc1	·	-3.0	·	·	·	·
O=C(Nc1cc2nn(-c3ccccc3)nc2cc1Cl)c1ccco1	62.0*[fluorescence artefact?]	-2.3	29.8	-11.7	-5.6	100.5
O=C(CCn1c(=O)sc2ccccc21)NCc1ccco1	-1.3	-1.8	-8.5	-14.4	5.3	109.5
Cc1cc(C)c2nc(-c3ccccn3)cc(C(=O)NCc3ccco3)c2c1	66.4*	-2.3	62.6*[fluorescence artefact?]	-27.1	5.8	83.0
O=C(Nc1ccc(N2CCOCC2)cc1)c1ccc2nc(-c3ccco3)c(-c3ccco3)nc2c1	80.1*[fluorescence artefact?]	-3.7	50.5*[fluorescence artefact?]	-2.5	14.6	42.1
CCc1nc(SCC(=O)c2cccs2)c2oc3ccccc3c2n1	-5.0	1.5	-9.0	-2.4	-15.6	223.9*
O=C(COc1cccc2ccccc12)NNC(=O)CSCCO	·	0.2	·	·	·	·
SMILES	ERa SRC1 inh	MRP1 act	ERb coact inh	MRP resist rev	Smad3 FoxH1 inh	ERa SRC1 pot
CCCCOCCCn1c(-c2ccco2)nc2nc3ccccc3nc21	13.6	-3.2	18.5	21.9	2.1	86.0
Cc1ccc(OCCN2CCN(C(=O)CCC(=O)Nc3nnc(C(C)C)s3)CC2)cc1	-9.9	0.0	-14.2	10.9	1.2	112.3
O=C1c2ccccc2-c2c1cccc2C(=O)N1CCOCC1	-2.8	-3.3	55.5*[fluorescence artefact?]	1.6	-0.4	110.2
COC(=O)CSc1nnc2n1C(C)(C)Cc1ccccc1-2	-13.9	0.3	-25.8	13.6	3.8	115.6
O=C(Nc1ccc2c(c1)Cc1ccccc1-2)[C@@H]1[C@H](C(=O)O)[C@]2(Cl)C(Cl)=C(Cl)[C@@]1(Cl)C2(Cl)Cl	·	·	·	·	-7.8	·
C/C(N[O-])=C(\C)[N+]([O-])=[Co].CC(=N\[O-])/C(C)=N/[O-].C[CH-][C@@H](C)O.c1ccncc1	·	·	·	·	65.8*	·
N#Cc1nc(-c2ccc(OCc3ccccc3)cc2)oc1NCc1cccnc1	3.5	-3.1	-5.6	-12.3	2.3	92.2
O=C(O)/C=C/c1c2ccc(=O)c(O)c-2oc2c(O)c(O)ccc12	·	·	·	·	-0.2	·
COc1ccc(/C=C/C(=O)NCc2c(C)nn(C)c2C)cc1COc1ccc(Br)cc1	·	3.1	·	·	·	·
Nc1nc(N)nc(CC(=O)O)n1	·	·	·	·	1.2	·
Cc1ccc(C(=O)Nc2nc(=O)n(C(=O)CC(C)C)s2)cc1	·	3.1	·	·	·	·
COc1ccc(C(=O)c2coc3ccc(O)c(CN4CCCC4)c23)cc1	7.0	-2.6	-8.7	-8.4	11.3	97.7
O=C(O)c1cc(C(=O)O)nc(C(=O)O)c1	·	·	·	·	7.1	·
CSc1ccccc1NC(=O)c1ccccc1N(Cc1ccccc1)S(C)(=O)=O	-3.9	-1.8	59.2*	19.3	-8.5	106.7
c1ccc(COc2ccc(OCCCN3CCCCC3)cc2)cc1	62.6*[fluorescence artefact?]	-1.9	-2.6	14.7	13.4	91.3
CC(=O)c1c(C)[nH]c(C(=O)Nc2nc(-c3ccc(Cl)cc3)cs2)c1C	·	4.8*	·	·	·	·
Cc1ccccc1-n1c(-c2ccc(Cl)cc2)cnc1SCC(=O)NC1CCS(=O)(=O)C1 (centres undefined)	·	-3.1	·	·	·	·
COc1ccc(N2CCn3c2nc2c3c(=O)n(CCCc3ccccc3)c(=O)n2C)c(OC)c1	5.1	2.2	-4.7	30.9	-2.1	84.6
CC(C)CC(CO)N1CCN(C(=O)c2ccc(C(C)(C)C)cc2)CCC1=O (centres undefined)	·	-1.3	·	·	·	·
O=C(NCCCN1CCN(Cc2ccccc2)CC1)C1CCN(c2nnc(-n3cccc3)s2)CC1	29.4	-1.3	21.0	18.3	12.9	86.9
COc1nc(Nc2ccc(-c3nc4ccccc4o3)cc2)nc(N2CCOCC2)n1	62.3*[fluorescence artefact?]	·	-8.2	26.1	-8.5	73.4
Cc1ccc(NC(=O)Cc2csc(-c3ccccc3)n2)cc1F	·	5.1*	·	·	·	·
O=C(O)CSCc1cccc2ccccc12	·	·	·	·	0.4	·
CCC(C)(C)n1nnnc1C(c1cc2cc(OC)ccc2[nH]c1=O)N1CCc2ccccc21 (centres undefined)	-1.0	-1.8	3.4	16.2	5.3	94.0
O=C(CSc1nnc(-c2ccccc2)n1-c1ccc(Cl)cc1)N/N=C/c1ccco1	·	5.2*	·	·	·	·
CN(C)CCn1c(=O)n(Cc2ccco2)c(=O)c2c3c(sc21)CCCCC3	2.4	-6.4	-8.5	-10.1	17.7	105.0
CC1CCN(C(=S)c2ccc([N+](=O)[O-])cc2)CC1	·	-1.6	·	·	·	·
O=C(NC1CCCC1)C(c1c[nH]c2ccccc12)N(C(=O)Cn1nnc(-c2ccc(Cl)cc2)n1)c1ccccc1 (centres undefined)	·	11.0*	·	·	·	·
COc1ccc2c(=O)c3c(=O)n(Cc4ccco4)c(-c4ccco4)nc3oc2c1	75.2*[fluorescence artefact?]	-2.2	60.3*	-27.4	15.4	48.8
COC(=O)c1ccccc1NC(=O)c1ccc(Cn2cc(Cl)cn2)o1	16.9	-0.7	1.7	8.1	1.6	75.2
